In the supplement of paper PMC3842684:

System: P. falciparum NF54-pfs16-GFP late (IV-V) stage gametocytes
Experiment: relative % inhibition of viable gametocyte number; higher = more gametocytocidal
Conditions: 5 µM; stage: late (IV-V) gametocyte; incubation 72 h
Outline: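 Compound was tested in duplicate at 5 or 0.5 µM on magnet-isolated NF54 pfs16-GFP gametocytes, taken either early (I/IIa, day 2) or late (day 8) and plated at 10% parasitaemia, 0.1% haematocrit. Incubation ran 72 h at 37°C, 5% CO2, 5% O2, followed by overnight MitoTracker Red staining and confocal imaging. Relative inhibition, based on counts of elongated GFP objects with above-cut-off MitoTracker signal, was normalised to in-plate vehicle and positive-control wells.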

| Compound | relative % inhibition [%] |
| --- | --- |
| CCn1c2c(c(=N)c3c1CCC3)CCCC2 | -7.91 |
| CCOc1ccc(C2N(C)c3ccccc3N2C)cc1 | -12.5 |
| CC1CCN(Cc2c(O)ccc3cc(-c4nc5ccccc5s4)c(=O)oc23)CC1 | 18.4 |
| COc1cccc(NC(=O)Cn2c(C)c(C#N)c3ccccc32)c1 | 29.8 |
| CN(C)CCCNc1c2ccccc2nc2ccccc12 | 101 |
| CCCCOc1ccc(C(=O)Nc2cc(C)on2)cc1 | 17.4 |
| COc1ccc(C(C)=O)cc1N1C(=O)C2C(C1=O)C1(c3ccccc3)C(=O)C2(c2ccccc2)C(c2ccc(C)cc2)=C1c1ccc(C)cc1 (centres undefined) | 73.1 |
| CCOc1c(Cl)cc(CNCC(O)c2ccccc2)cc1OC (centres undefined) | 57.1 |
| Oc1ccc(Cl)cc1CNc1nc2ccccc2[nH]1 | 13.6 |
| O=C(Nc1ccc(CN2CCOCC2)cc1)c1ccc(-c2cc(Cl)ccc2Cl)o1 | 21.4 |
| COc1cccc(-c2nn(C)c3sc(C(=O)NCCN4CCN(c5ccccc5F)CC4)cc23)c1 | 4.42 |
| COc1ccc(C(=O)NC(c2ccc(Cl)cc2Cl)c2cc(Cl)c3cccnc3c2O)cc1 (centres undefined) | 98.7 |
| Cc1sc2ncnc(Sc3nc4ccccc4[nH]3)c2c1C | 94.5 |
| CCN(CC)c1ccc(NC(=O)c2cccs2)cc1 | 43.6 |
| COc1ccc(Nc2cc(C)nc(NCc3ccccc3)n2)cc1 | 36 |
| COc1cccc(C(=O)Nc2ccc(-c3nc4ccccc4[nH]3)cc2)c1 | -5.77 |
| O=C(Nc1ccccc1O)c1ccc(-c2ccc(Cl)cc2Cl)o1 | 17.5 |
| CC1=C(CC(=O)c2cccc([N+](=O)[O-])c2)C(=O)c2ccccc2C1=O | 54.1 |
| CCCCc1c(C)nc2c(OC)cccc2c1O | 63.9 |
| CCc1ccc(Nc2cc(C)c3ccc(O)cc3n2)cc1 | 56.6 |

| Compound | relative % inhibition [%] |
| --- | --- |
| COc1ccccc1C(=O)ON=C(N)Cc1cccc2ccccc12 | 92.5 |
| COc1ccc(-c2nonc2NC(=O)c2cccc(Cl)c2)cc1OC | -2.96 |
| Cc1ccc(-c2nc3ccccc3o2)cc1NCc1cc(Cc2ccccc2)ccc1O | 48.6 |
| CN(C)c1ccc(C=Cc2nc(=O)c3ccccc3o2)cc1 | 88.2 |
| Cc1cc(C)c2c(c1)OCN(Cc1ccccc1Cl)C2 | 47.8 |
| O=C(Nc1ccc(N2CCCCC2)c(Cl)c1)c1ccc(Br)o1 | 22.2 |
| COc1ccc(OC)c(C2C3=C(CC(C)(C)CC3=O)N(c3ccc(Cl)c(Cl)c3)C3=C2C(=O)CC(C)(C)C3)c1 | 79.2 |
| Cc1sc(NC(=O)c2ccccc2)c(C(c2cccs2)N2CCN(c3ccccc3)CC2)c1C (centres undefined) | 77 |
| CC(O)(c1ccc(Cl)cc1)C(CN1CCCCC1)c1ccccc1 (centres undefined) | 22.3 |
| O=C(Nc1ccc(F)c(Cl)c1)Nc1ccc(Cl)c(Cl)c1 | 30.3 |
| CCCCCCc1cc2cc(-c3nc4ccccc4[nH]3)c(=Nc3ccccc3C)oc2cc1O | 52.7 |
| CN(C)CCNc1cc(-c2ccccc2)nc2ccccc12 | 6.35 |
| COc1cc2c(cc1OC)C1=NNC(=O)C1=NC(C)(C)C2 | 98.5 |
| Cc1cc(NC(=O)C2c3ccccc3C(=O)N(CC(C)C)C2c2cccs2)no1 (centres undefined) | 36.1 |
| CCN1CCN(c2cc(C)c3cc(NC(=O)c4ccc(OC)c(OC)c4)ccc3n2)CC1 | 3.96 |
| CC(C)c1ccc(CNCC(O)c2ccccc2)cc1 (centres undefined) | 39.8 |
| Cn1c(C(=O)c2cccc3ccccc23)nc2ccccc21 | 5.95 |
| O=c1nc(C=Cc2ccc(Cl)cc2)oc2ccccc12 | 19.3 |
| Oc1ccccc1CN1CCN(C(c2ccccc2)c2ccccc2)CC1 | 78.5 |
